Sa ugtP lethal – compounds lethal to S. aureus RN4220 ugtP deletion mutant; OD600 growth, 16 h; growth inhibition, % (test concentration not listed); 330,000 tested, 0.54% active; AID 1259309; in the data active = growth inhibition above about 68%;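 also: plate controls were untreated wells for no effect and antibiotic for full effect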
PfHsp40 yeast – restores yeast growth despite PfHsp40 toxicity | growth rescue, % at 12.5 µM | 340,000 tested, 0.68% active | S. cerevisiae expressing PfHsp40, growth rescue, ATP luminescence; in the data active = growth rescue above about 28%, passing the limit was not always enough; inconclusive = no clear call, values can overlap the other calls;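 also: yeast W303a lacking pdr1 and pdr3 grown in galactose medium; growth measured after three days at 30 °C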
PriA SSB inh – K. pneumoniae PriA-SSBct interaction inhibition | AlphaScreen SSBct-PriA binding, biotinylated peptide | inhibition, % at 33 µM | 430,000 tested, 0.6% active; in the data active = inhibition mostly above about 37%, no sharp cut-off; inactive = mostly below about 20%;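 also: plate controls were negative control peptide for no effect and reference peptide for full effect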
Mtb hypoxia rep – inhibitors of hypoxia-regulated fluorescent reporter in Mycobacterium tuberculosis | M. tuberculosis hypoxia-regulated fluorescent reporter, fluorescence | fluorescence inhibition, % (test concentration not listed) | 300,000 tested, 0.1% active; in the data active = fluorescence inhibition mostly above about 23%, no sharp cut-off; inactive = mostly below about 17%
RN4220 kill – kills Staphylococcus aureus RN4220 | S. aureus RN4220 growth, OD600, 16 h | inhibition, % (no concentration beside the values) | 330,000 tested, 0.33% active | AID 1259311; in the data active = inhibition above about 85%;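 also: plate controls were untreated cells for no effect and reference antibiotic for full effect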
DUSP3 inh – inhibitors of human VHR1 phosphatase (DUSP3) | recombinant VHR phosphatase, pNPP absorbance | inhibition, % at 13.3 µM | 290,000 tested, 0.52% active | AID 1654 | P51452; in the data active = inhibition above about 50%
Target sequence (P51452 whole entry, looked up): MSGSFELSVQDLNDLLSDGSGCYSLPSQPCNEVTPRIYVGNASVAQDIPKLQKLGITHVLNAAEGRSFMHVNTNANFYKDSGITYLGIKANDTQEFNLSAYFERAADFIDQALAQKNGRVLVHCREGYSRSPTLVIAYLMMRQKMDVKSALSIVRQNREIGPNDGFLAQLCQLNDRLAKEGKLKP
Active calls of the source: *. In the library only some 1.8% were active in any assay of this set; here they are far more common.

For Cc1cc(C(=O)NN=Cc2c(CO)cnc(C)c2O)c2ccccc2n1 the results were Sa ugtP lethal 1.6, PriA SSB inh 39.6*, Mtb hypoxia rep 14.6 and RN4220 kill 0.0.
For O=C(NCC1CCN(C(=O)Nc2ccc(F)cc2)CC1)NC(c1ccccc1)c1ccccc1 the results were PriA SSB inh -14.0.
Screening Cc1ccccc1Cn1cnc2c(cnn2CCNC(=O)c2ccco2)c1=O returned PriA SSB inh 1.0.
O=C(CNC(=O)c1ccccc1)NN=Cc1cn[nH]c1-c1ccccc1 was read as Sa ugtP lethal 2.8, PriA SSB inh -8.9, Mtb hypoxia rep -9.4 and RN4220 kill 0.1.
Screening O=C(/C=C\c1ccc2c(c1)OCO2)NC1CC(=O)N(c2ccc3c(c2)OCCO3)C1 (stereo unspecified) returned PriA SSB inh -5.0.
Screening O=C(CSc1nccc(-c2cccs2)n1)Nc1ccc(F)c(Cl)c1 returned Sa ugtP lethal 89.0*, PfHsp40 yeast -0.5, PriA SSB inh 4.0, Mtb hypoxia rep 5.2, RN4220 kill 82.9 and DUSP3 inh 35.5.
`O=C(CSC1=Nc2cccnc2Nc2ccccc21)N1CCN(c2ccccc2)CC1` gave PriA SSB inh 38.0*.
COc1ccc(NC(=O)CN2CCN(c3nccn3-c3ccc(C)cc3)CC2)cc1OC was read as PriA SSB inh 37.0*.
`CC(=O)c1c(N2CCOCC2)nc2ccc(Br)cc2c1-c1ccccc1` gave Sa ugtP lethal 85.1*, PfHsp40 yeast 1.3, PriA SSB inh 3.0, Mtb hypoxia rep 13.5, RN4220 kill -7.3 and DUSP3 inh 2.5.
O=[N+]([O-])c1cc(CN2CCCC2)ccc1Sc1ccc(Cl)cc1 was read as Sa ugtP lethal 4.0, PfHsp40 yeast -0.3, PriA SSB inh 42.7*, RN4220 kill -4.7 and DUSP3 inh 31.2.
`COc1cc(NC(=O)CCc2nnc3ccc(N4CCC5(CC4)OCCO5)nn23)cc(OC)c1` gave Sa ugtP lethal -3.1, PfHsp40 yeast 1.6, PriA SSB inh 5.2, Mtb hypoxia rep -10.0, RN4220 kill -5.6 and DUSP3 inh -14.6.
`CCOC(=O)c1c(-c2ccccc2)oc2ccc(OCC)cc12` gave Sa ugtP lethal 79.2, PfHsp40 yeast -0.2, PriA SSB inh -17.6, Mtb hypoxia rep 4.0, RN4220 kill -5.4 and DUSP3 inh 39.0.
Screening O=C1C(Nc2ccccc2)=C/C(=N/S(=O)(=O)c2cccs2)c2ccccc21 returned PfHsp40 yeast 265.6* and DUSP3 inh 1.5.
`Cc1ccc(OCCC(=O)OCC(=O)Nc2cc(S(=O)(=O)N(C)C)ccc2C)cc1` gave Sa ugtP lethal 13.1, PfHsp40 yeast 31.8*, PriA SSB inh -9.0, Mtb hypoxia rep 1.2, RN4220 kill 4.7 and DUSP3 inh 13.2.
For Cc1ccc(N2CCN(N=Cc3c(C)nn(-c4ccccc4)c3Cl)CC2)cc1 the results were Sa ugtP lethal 8.8, PriA SSB inh -13.5, Mtb hypoxia rep -1.9 and RN4220 kill 2.4.
`COc1ccccc1CC(=O)N1CCN(c2ccc(-c3ccccn3)nn2)CC1` gave PriA SSB inh 158.0*.
`CC1=NN(c2nc(-c3ccc(C)cc3)cs2)C(=O)C1N=Nc1cccc(C)c1` (stereo unspecified) gave Sa ugtP lethal 11.4, PfHsp40 yeast -0.8, PriA SSB inh 1.6, Mtb hypoxia rep 7.3, RN4220 kill 8.7 and DUSP3 inh 1.2.
`O=C(CSCc1ccc(Cl)cc1)NN=Cc1ccc(Cl)cc1Cl` gave Sa ugtP lethal -2.9, PriA SSB inh -12.7, Mtb hypoxia rep 3.9 and RN4220 kill -7.2.
Screening CS(=O)(=O)c1ccc(CC(=O)Nc2nnc(C3CCCO3)o2)cc1 (stereo unspecified) returned PriA SSB inh 61.0*.
For COc1cc(C=NO)cc(Br)c1OC the results were Sa ugtP lethal 5.7, PriA SSB inh -4.3, Mtb hypoxia rep 0.7 and RN4220 kill 0.1.
Cc1ccccc1Nc1ncc(C#N)c(N)n1 was read as Sa ugtP lethal 3.3, PriA SSB inh -2.9, Mtb hypoxia rep 9.5, RN4220 kill 2.3 and DUSP3 inh 8.7.
For C#CCOCCOCCOCCNc1nc(N2CCN(C(=O)CCCCCCCCCCNC(=O)[C@H]([C@@H](C)CC)n3cc(CCCCN=C(N)N)nn3)CC2)nc(N2CCN(C(=O)CCCCCCCCCCNC(=O)[C@H](CCCCN)n3cc(C)nn3)CC2)n1 the results were PriA SSB inh 19.3.
Screening CCCCc1cc(=O)oc2c(C)c(OCC(=O)N3CCCC3)ccc12 returned Sa ugtP lethal -10.6, PfHsp40 yeast -1.8, PriA SSB inh -6.0, Mtb hypoxia rep 0.0, RN4220 kill -2.2 and DUSP3 inh 18.5.
For CCOC(=O)CC(=O)CSc1ccc2nnc(-c3ccccn3)n2n1 the results were PriA SSB inh 63.6.
`COc1ccc2nc(N3CCC(O)CC3)c(C#N)cc2c1` gave Sa ugtP lethal 9.9, PfHsp40 yeast -0.2, PriA SSB inh -1.1, RN4220 kill 0.7 and DUSP3 inh 7.0.
For CC(C)NC(=O)c1ccccc1NC(=O)C(C)Oc1ccccc1 (stereo unspecified) the results were Sa ugtP lethal -72.3, PfHsp40 yeast 72.5*, PriA SSB inh -4.3, Mtb hypoxia rep 15.5, RN4220 kill 4.3 and DUSP3 inh 10.6.
Cc1ncoc1C(=O)N1CCCC(C(=O)c2ccc(-c3ccccc3)c(F)c2)C1 (stereo unspecified) was read as Sa ugtP lethal 3.7, PfHsp40 yeast 183.3*, PriA SSB inh 8.5, Mtb hypoxia rep 11.4, RN4220 kill 4.2 and DUSP3 inh 8.4.
Cc1cccc(NC(=S)NCc2ccc3c(c2)cc(C)n3C)c1C was read as Sa ugtP lethal -12.8, PfHsp40 yeast 0.5, PriA SSB inh 72.1*, Mtb hypoxia rep 1.4, RN4220 kill -5.3 and DUSP3 inh 5.2.
`COc1cc(NC(=O)Nc2cccc(Cl)c2)c(OC)cc1NC(=O)CN1CCCCC1` gave Sa ugtP lethal 38.4, PfHsp40 yeast -1.6, PriA SSB inh 49.5*, Mtb hypoxia rep 11.2, RN4220 kill 36.2 and DUSP3 inh 8.3.
`Cc1ccc(OCC(=O)Nc2ccc3c(c2)OCO3)c(C)c1` gave Sa ugtP lethal 6.2, PfHsp40 yeast 1.0, PriA SSB inh -9.3, Mtb hypoxia rep 8.7, RN4220 kill 22.1 and DUSP3 inh 29.3.
`CCn1c(SCC(=O)NCc2ccc(Cl)cc2)nc2c(-c3ccc(C)cc3)csc2c1=O` gave PriA SSB inh -3.0.
COc1ccc(NC(=S)Nc2ncccc2C)c(OC)c1 was read as Sa ugtP lethal -8.5, PfHsp40 yeast -1.4, PriA SSB inh 45.8*, Mtb hypoxia rep 9.0, RN4220 kill 1.6 and DUSP3 inh 20.0.
COc1c(OC(C)=O)c(=O)n2c3ccccc3c3ccnc1c32 was read as Sa ugtP lethal 6.2, PfHsp40 yeast 27.1*, PriA SSB inh -1.7 and RN4220 kill -1.3.
`O=[N+]([O-])c1cc(Br)cc(/C=N/n2cnnc2)c1O` gave PfHsp40 yeast 203.7* and DUSP3 inh 27.7.
